Compound activity (PubChem BioAssay)
GSTO1 inh – counter-screen for RBBP9 inhibitors: inhibitors of human GSTO1; P78417; recombinant GSTO1, activity-based probe fluorescence polarization; inhibition, % at 5.96 µM; 300,000 compounds, 1.1% hits; AID 1974;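 active = inhibition above the campaign mean inhibition plus 3 SD, cut at about 35% in these data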
Fam108B inh – Fam108B inhibition, counter-screen for RBBP9 inhibitors | recombinant Fam108B, FP-Rh probe fluorescence polarization | inhibition, % at 9.51 µM | 300,000 compounds, 0.33% hits | AID 1947;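 active = inhibition above the screen mean inhibition plus 3 SD, computed separately per campaign, cut at about 18% in these data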;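 note: inhibitors lower polarization as less probe binds the enzyme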
pPAFAH FP inh – pPAFAH (human) enzyme inhibition. Q13093. recombinant pPAFAH, FP-rhodamine probe fluorescence polarization. inhibition, % at 3.39 µM. 330,000 compounds, 1.5% hits. AID 463082;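 active = inhibition above the mean inhibition across the screen plus 3 SD, cut at about 25% in these data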;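 note: inhibitors block binding of the rhodamine activity-based probe so polarization drops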
PAD4 FP inh – PAD4 (human) enzyme inhibition; 330,000 compounds, 0.41% hits; Q9UM07; inhibition, % at 6.36 µM; AID 485272; recombinant PAD4, RCA probe fluorescence polarization;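 active = percent inhibition above a cutoff equal to the mean of all tested compounds plus 3 SD, cut at about 15% in these data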
Target sequence (Q9UM07 whole entry, looked up): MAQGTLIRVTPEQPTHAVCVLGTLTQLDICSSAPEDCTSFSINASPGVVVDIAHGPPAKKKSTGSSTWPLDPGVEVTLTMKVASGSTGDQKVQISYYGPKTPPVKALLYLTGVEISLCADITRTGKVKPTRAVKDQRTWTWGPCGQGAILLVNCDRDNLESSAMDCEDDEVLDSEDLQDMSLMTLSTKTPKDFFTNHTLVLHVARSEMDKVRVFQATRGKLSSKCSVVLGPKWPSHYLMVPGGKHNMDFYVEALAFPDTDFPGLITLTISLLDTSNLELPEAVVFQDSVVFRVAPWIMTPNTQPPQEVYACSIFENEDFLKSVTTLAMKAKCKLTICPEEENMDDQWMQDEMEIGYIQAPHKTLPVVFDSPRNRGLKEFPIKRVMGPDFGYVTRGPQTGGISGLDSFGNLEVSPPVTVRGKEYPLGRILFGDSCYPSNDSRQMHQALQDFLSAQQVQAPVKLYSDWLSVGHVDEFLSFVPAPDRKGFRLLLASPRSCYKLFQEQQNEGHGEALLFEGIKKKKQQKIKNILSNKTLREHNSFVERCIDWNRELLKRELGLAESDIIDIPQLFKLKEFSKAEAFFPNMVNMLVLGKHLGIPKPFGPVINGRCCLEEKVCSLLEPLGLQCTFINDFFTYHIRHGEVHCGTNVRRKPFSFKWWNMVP
PME-1 primary – PME-1 (human) inhibition | Q9Y570 | inhibition, % at 5.9 µM | recombinant PME-1, FP-Rh probe fluorescence polarization | AID 2130 | 320,000 compounds, 0.53% hits;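 active = inhibition above the campaign mean of all compounds plus 3 SD, cut at about 26% in these data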;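 note: competitive labeling of PME-1 active site by serine hydrolase directed probe; inhibitors block probe labeling so polarization falls and inhibition rises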
A number is an active result; i = inactive; nt = no result given. Compounds with a hit are over-represented: about 2.3% of the library has one in this group of screens.

SMILES	GSTO1 inh	Fam108B inh	pPAFAH FP inh	PAD4 FP inh	PME-1 primary
N#CC1=C(N)Oc2n[nH]c(-c3cccs3)c2C1c1ccncc1 (centres undefined)	i	i	i	i	i
Cc1ccc(-n2nc(C)c3c2OC(N)=C(C#N)C3c2ccoc2)cc1 (centres undefined)	36	i	i	i	i
Cc1ccc(-c2nn(-c3ccccc3)cc2C(N)=O)o1	i	i	i	i	i
CCC(C)NC(=O)c1ccc(CSCc2ccc(Cl)cc2)o1 (centres undefined)	i	i	i	i	i
Cc1cccc(Oc2ccc(NC(=O)C3=CC=CN4CCS(=O)(=O)N=C34)cc2)c1	nt	nt	i	i	i
CS(=O)(=O)N1CCN(c2ccc(NC(=O)C(c3ccccc3)c3ccccc3)cc2)CC1	i	i	i	i	i
O=C(O)CN1C(=O)/C(=C\c2cc([N+](=O)[O-])ccc2OCc2ccccc2Cl)SC1=S	i	i	45	i	i
O=c1[nH][nH]c2cc(=O)n(-c3cccc(C(F)(F)F)c3)nc12	i	i	i	i	37
CCOC(=O)/C(C#N)=C\c1cc(C)n(-c2ccccc2)c1C	i	i	i	i	i
Cn1cccc1C(=O)NCc1ccc(S(N)(=O)=O)cc1	i	i	i	i	i
CC(C)CC1NC(=O)c2ccccc2-n2c1nc1ccc(Cl)cc1c2=O (centres undefined)	nt	nt	i	i	nt
Cc1cc(C)c(NC(=O)CN2C(=O)NC3(CCc4ccccc43)C2=O)c(Cl)c1 (centres undefined)	nt	nt	i	i	nt
C/C(=N\Nc1ccc(Cl)c(C(=O)O)c1)c1ccc(Br)s1	i	i	27	i	i
Cc1ccc(S(=O)(=O)NCc2cccnc2)cc1C(=O)NC1CCCCC1	i	i	i	i	i
CC(=O)c1c(C)[nH]c(C(=O)N2CCN(c3ccccn3)CC2)c1C	i	i	i	i	i
COc1ccc(NC(=O)CN(C)C(=O)Cc2ccc3c(c2)CCC3)cc1	i	i	i	i	i
O=C(N/N=C/c1cc([N+](=O)[O-])cc([N+](=O)[O-])c1O)C(O)(c1ccccc1)c1ccccc1	nt	nt	i	i	i
Cc1cccc2cc(/C=N/Nc3ccc(C(=O)O)cc3)c(Cl)nc12	i	i	28	i	36
COc1cccc(NC(=O)COC(=O)CC2CC3CCC2C3)c1 (centres undefined)	nt	nt	34	i	nt
O=C(NCc1nnnn1-c1ccc(F)cc1)c1ccc([N+](=O)[O-])o1	i	i	i	i	i
Oc1ccc(-c2nc3ccc4ccccc4c3c3c2CCC3)cc1O	i	i	33	i	i
COc1ccc(CNc2nc3ccccc3n2C)c(OC)c1	i	i	i	i	i
O=C(CCCSc1ccccc1)Nc1nc(-c2ccccn2)cs1	i	i	i	i	i
c1ccc(-c2cc(-c3ccc(N4CCOCC4)cc3)nc3ccccc23)cc1	i	i	30.1	i	i
CCCN1CCN(CCCNC(=O)CCn2nc(-c3ccccc3)ccc2=O)CC1	i	i	i	i	i
SMILES	GSTO1 inh	Fam108B inh	pPAFAH FP inh	PAD4 FP inh	PME-1 primary
Cc1cc(NC(=O)CSc2nnc(C(F)(F)F)n2C)no1	nt	nt	i	i	nt
CCN(CC)S(=O)(=O)c1ccc2c(c1)nc(SC(C)C(N)=O)n2-c1ccc(OC)cc1 (centres undefined)	i	i	26	i	i
O=S(=O)(c1ccc(Cl)cc1)N1CCN(c2ncnc3sccc23)CC1	nt	nt	i	i	nt
COc1ccc(NC(=S)N2CCC(c3nc4ccc(Cl)cc4[nH]3)CC2)c(OC)c1	i	i	31	i	i
COCCCNC(=O)COC(=O)c1ccc(-c2nc3ccccc3s2)s1	i	i	28	i	i
Nc1ccc(Br)c2c1C(=O)c1ccccc1C2=O	i	i	25	i	26
O=C(COC(=O)c1ccc([N+](=O)[O-])s1)NC(c1ccccc1)c1ccccc1	37	i	i	i	i
O=C(CCCCCN1C(=O)c2ccccc2C1=O)Oc1ccc2c3c(c(=O)oc2c1)CCC3	i	i	i	i	i
Cc1nn(-c2ccccc2)c(C)c1NC(=O)COC(=O)c1ccc(Cl)c(N)c1	i	i	28	i	i
COC(=O)N/N=C/c1cn(CCOc2ccc(OC)cc2)c2ccccc12	i	i	i	i	i
O=C(Nc1ccc([N+](=O)[O-])cc1)c1ccccc1F	i	i	i	i	i
C=CCn1c(SC2CCOC2=O)nc2sc(CC)cc2c1=O (centres undefined)	i	i	27	i	i
CCOc1ccc(C(=O)OCC(=O)NC2CCCCCCC2)cc1	nt	nt	i	i	i
CC(C)c1ccc(NC(=O)CCN2C(=O)[C@@H]3Cc4ccccc4CN3C2=O)cc1	i	i	i	i	i
Cc1c(C(=O)OC/C(O)=C(\C#N)c2nc3ccccc3[nH]2)oc2ccccc12	i	i	i	i	32
C[C@@H]1C[C@H]2[C@@H]3C[C@H](F)C4=CC(=O)C=C[C@]4(C)[C@@]3(Cl)[C@@H](O)C[C@]2(C)[C@H]1C(=O)COC(=O)C(C)(C)C	i	i	i	i	i
N#CCCN(C(=O)CN1CCN(S(=O)(=O)c2ccc3c(c2)OCCO3)CC1)c1ccc(F)cc1	nt	nt	i	i	i
C[C@@H]1CN([C@H](C)CO)C(=O)c2cc(NS(=O)(=O)c3cn(C)cn3)ccc2O[C@H]1CN(C)C(=O)Nc1ccccc1	nt	nt	i	i	nt
O=C(CSc1nnnn1C1CC2C=CC1C2)Nc1ccc(C(=O)O)cc1 (centres undefined)	i	i	i	i	i
COc1ccc(C(=O)NCC(C)(C)N2CCOCC2)cc1S(=O)(=O)N1CCCC1	nt	nt	i	i	i
Cc1cc(NS(=O)(=O)c2ccc(Nc3nc(-c4ccc(C)c(C)c4)cs3)cc2)no1	i	i	34	i	i
COc1ccc(-c2cc(C)no2)cc1S(=O)(=O)Nc1cccc(C)c1	i	i	30	i	i
NC(=O)c1sc2nc3c(c(-c4ccc(Cl)cc4)c2c1N)CCCC3	i	i	30	i	i
COc1ccccc1CNC(=O)/C=C/c1ccc(S(=O)(=O)NCc2ccco2)cc1	i	i	25	i	i
Cc1cccc(OCC(=O)Nc2ccc(N3CCCC3)cc2)c1C	i	i	30	i	i
SMILES	GSTO1 inh	Fam108B inh	pPAFAH FP inh	PAD4 FP inh	PME-1 primary
CN(CCO)c1nc(N)c2c(N)nc3c(c2c1C#N)CC(=O)N3Cc1cccs1	i	i	i	i	i
COc1ccc2nc(NS(=O)(=O)c3ccc(NC(C)=O)cc3)sc2c1	i	i	i	i	i
Cc1ccc(NC(=O)COc2coc(CN3CCc4ccccc4C3)cc2=O)c(C)c1	i	i	25	i	i
COc1ccc(-c2cc(C(=O)O)c3c(C)nn(-c4ccccn4)c3n2)cc1	i	i	i	i	i
Oc1ccc(C2=Nn3c(nnc3-c3ccco3)SC2)cc1O	i	i	32	i	i
O=C(CNc1ccc(F)cc1)N/N=C/c1c(O)ccc2ccccc12	i	i	i	i	37
Cc1c(C(=O)OCC2CCCO2)[nH]c2c1C(=O)CC(c1ccco1)C2 (centres undefined)	i	i	25	i	i
CCOc1ccc(NS(=O)(=O)c2cc3c4c(c2)C(C)C(=O)N4CCC3)cc1 (centres undefined)	i	i	26	i	i
